Abeta yeast res: qHTS for compounds that reverse cellular toxicity of Amyloid beta (A-beta) peptide in yeast: Primary Screen; yeast expressing A-beta42, growth rescue, OD600, 48 h; response scale: 0% DMSO, 100% iron-clioquinol control; Potency, µM (highest dose often 46.1 µM), actives largely listed as activators; hit rate 0.063% among 410,000; AID 1347071, 2019; further: potency means the concentration at half of the fitted maximal effect; nearly all actives have a fitted effect of over 55% in size
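Growth rescue measured by 600 nm absorbance after 48 h yeast culture at 30 C with compound. Values normalized between DMSO and an equimolar ferric chloride plus clioquinol control.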
LDHA block: qHTS assay for inhibitors of human lactate dehydrogenase; L-lactate dehydrogenase A chain (Homo sapiens), P00338; purified LDHA, NADH/diaphorase-resazurin fluorescence; active compounds read low; activity change, % (values are at about 110 or 230 µM); hit rate 0.15% among 480,000; in the data active means activity change below about -30%; inconclusive means mostly about -25% to -30%;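 further: plate controls were DMSO wells for no effect and wells without enzyme for full effect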
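Human LDH5 (2 nM) was incubated with 0.06 mM NADH and 0.2 mM pyruvate for 5 min at room temperature in Tris pH 7.4. Remaining NADH was coupled through diaphorase/resazurin, and resorufin fluorescence was read at 0 and 20 min.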
aSyn yeast inh: qHTS of alpha-syn Inhibitors; Yeast expressing alpha-synuclein, growth rescue, BacTiter-Glo, 24 h; Potency, µM (top dose mostly 46.1 µM), inactives show top-dose growth rescue (activation), usual class: activators; hit rate 0.14% among 370,000; further: potency means the concentration at half of the fitted maximal effect; % of control where 0% means no effect; nearly all actives have a fitted effect of over 65% in size
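Screening used galactose-induced yeast with toxic alpha-synuclein levels, exposed to compound for 24 hr at 30 deg C. Cell growth, read with BacTiter-Glo luminescence, gave the measured signal.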
FUS suppressor: qHTS for Suppressors of FUS Proteinopathy: Primary screen using FUS-linked yeast assay; hit rate 0.24% among 390,000; AID 1347120, 2019; S. cerevisiae FUS-expressing, growth rescue, OD600, 24 h; Potency, µM (titrated, usually from 76.6 µM), usual class: activators;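 further: potency means the concentration at half of the fitted maximal effect; plate controls were DMSO vehicle for no effect and reference control for full effect; nearly all actives have a fitted effect of over 55% in size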
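Compound concentration series was pinned onto galactose-induced FUS-expressing yeast seeded at OD 0.005. Plates sat 24hr at 30C; absorbance at 600 nm gave growth. DMSO served as background control.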
PTHR1 ag: qHTS for PTHR1 Agonists: Primary Screen; Parathyroid hormone/parathyroid hormone-related peptide receptor (Homo sapiens), Q03431; HEK293 GP2 PTHR1 cells, GloSensor cAMP luminescence, 1 h; Potency, µM (series often up to 115 µM), for inactives: at the highest dose activation, most hits filed as activators; hit rate 0.075% among 410,000; further: potency means the concentration at half of the fitted maximal effect; nearly all actives have a fitted effect of over 55% in size
Target sequence (Q03431 whole entry, looked up): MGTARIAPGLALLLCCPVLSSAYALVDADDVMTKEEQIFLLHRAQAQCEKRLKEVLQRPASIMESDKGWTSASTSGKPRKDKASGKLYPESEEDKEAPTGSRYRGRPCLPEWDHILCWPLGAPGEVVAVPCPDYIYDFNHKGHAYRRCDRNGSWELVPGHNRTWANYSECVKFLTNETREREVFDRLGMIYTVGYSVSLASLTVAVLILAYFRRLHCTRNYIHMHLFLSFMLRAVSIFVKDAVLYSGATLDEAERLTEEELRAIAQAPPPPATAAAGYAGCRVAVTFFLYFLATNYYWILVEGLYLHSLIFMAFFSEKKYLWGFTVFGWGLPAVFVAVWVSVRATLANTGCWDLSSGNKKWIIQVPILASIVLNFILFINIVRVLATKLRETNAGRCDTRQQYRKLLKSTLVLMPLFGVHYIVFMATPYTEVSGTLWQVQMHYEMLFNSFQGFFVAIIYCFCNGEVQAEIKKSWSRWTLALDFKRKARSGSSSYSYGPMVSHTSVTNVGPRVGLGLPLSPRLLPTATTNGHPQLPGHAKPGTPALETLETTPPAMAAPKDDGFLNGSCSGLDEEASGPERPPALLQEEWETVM
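HEK-293-derived GP2 cells expressing PTHR1 and a GloSensor cAMP reporter, 3,000/well, plated overnight, given luciferin plus IBMX (each 0.5 mM as added) for 1 h at 37 °C, then compound for 1 h at 37 °C. Luminescence was read after 15 min at room temperature.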
TDP-43 yeast inh: qHTS of TDP-43 Inhibitors; Potency, µM (doses to about 46.1 µM), inactives show top-dose growth rescue (activation), usual class: activators; hit rate 1.8% among 410,000; AID 652104, 2013; TDP-43 expressing yeast growth rescue, BacTiter-Glo, 24 h; further: potency means the concentration at half of the fitted maximal effect; % of control where 0% means no effect; nearly all actives have a fitted effect of over 50% in size
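Yeast expressing TDP-43 (pregrown in raffinose, seeded at OD600=0.02 in galactose medium) exposed to compounds 24 hr at 30 deg C. Growth read by BacTiter-Glo luminescence; rescue of toxicity appears as increased signal.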
* marks the source's active call; other numbers are inactive results; i = inactive; u = inconclusive; x = not tested or not shown; [ ] = dose if it differs, or a comment. Most compounds without a hit are left out; they make up all but 1.9% or so of the library. Unless noted, the call rests on the fitted dose curve; in most records, active means well fitted curve in the direction sought with a large enough effect; inconclusive means small, poorly fitted or top-dose-only effect, or another doubt; inactive means no such curve, though single readings can be large; an effect the other way counts as inactive or inconclusive.

SMILES	Abeta yeast res	LDHA block	aSyn yeast inh	FUS suppressor	PTHR1 ag	TDP-43 yeast inh
OCCN1CCN(c2ncnc3scc(-c4ccc(F)cc4)c23)CC1	i	-3	-6%	i	-38%	12%
O=C(NCc1ccccc1)C1Cc2c(-c3ccc(Cl)cc3)ccnc2O1 (stereo not given)	i	-2	u	i	-10%	20µM*
O=C(c1ccco1)c1cn(CCOc2ccc(Cl)cc2)c2ccccc12	i	4	x	i	-25%	6%
COCCn1nc(C(=O)NCC(c2ccc(OC)cc2)N2CCCC2)ccc1=O (stereo not given)	x	-2	x	x	x	x
COc1ccc(OC)c(CN2CCN(Cc3ccc(OC)c(OC)c3OC)CC2)c1	i	-21	-11%	i	-2%	0%
Nc1cc([N+](=O)[O-])ccc1OCc1ccccc1	i	-4	1%	x	-32%	u
CCN1CCCC1CN(Cc1cc2ccc(C)c(C)c2[nH]c1=O)C(=O)Nc1ccccc1OC (stereo not given)	i	6	0%	10µM*	i	-23%
CCCNC(=O)c1oc2ccc3c(c2c1C)C(=O)CC(C)(C)O3	i	-1	-2%	i	-21%	14µM*
CCc1ccccc1NC(=O)CSc1ncc(S(=O)(=O)c2ccccc2)c(=O)[nH]1	i	0	4µM*	i	i	7%
Cc1ccc2nc(NNC(=O)c3ccc(S(=O)(=O)N4CCc5ccccc5C4)cc3)sc2c1	i	-11	u	u	-12%	8.9µM*
CC(=O)NC(c1ccccc1)c1nc(-c2ccc3ccccc3c2)cs1 (stereo not given)	i	-1	-3%	i	-3%	5%
O=C(NCC(c1ccco1)N1CCc2ccccc21)c1ccccc1Br (stereo not given)	i	-1	13%	i	-44%	14µM*
O=C(Oc1cccc(/C=N/Nc2nc(N3CCOCC3)nc(N3CCOCC3)n2)c1)c1ccco1	i	-5	1%	i	-12%	1%
CCOC(=O)c1cc(OC(=O)c2ccccc2)n(-c2ccccc2)n1	i	-2	3%	i	i	3%
COc1ccc(C(=O)C[n+]2cc(Br)cc3ccccc32)cc1	x	1	6%	x	x	x
COc1ccc(C(=O)C[n+]2cn(C(F)F)c3ccccc32)c(F)c1	i	-40*	-11%	i	i	-23%
O=C(NCCOc1ccccc1Cl)c1cc(F)c(F)cc1Cl	i	-4	14%	x	-23%	8.9µM*
Cn1c(CC(=O)Nc2ccc(F)cc2)nnc1SCC(=O)c1ccc(C#N)cc1	x	0	x	x	x	x
COc1ccc(Nc2nc(-c3cccs3)cs2)c(OC)c1	i	0	x	i	-35%	13µM*
Cc1cc(C)cc(-n2c(SCC(=O)Nc3ccccc3)nc3c(oc4ccccc43)c2=O)c1	i	0	x	i	-24%	14%
Cc1nc2ccccc2nc1Nc1cccc(Cl)c1	u	-12	13%	i	i	13µM*
O=C(Nc1nc2ccc(OC(F)F)cc2s1)c1ccccc1Cl	x	-5	x	x	x	x
Clc1ccc(CSc2nccn2Cc2ccccc2)cc1	i	-3	3%	i	-35%	16µM*
c1ccc(CCNc2ncnc3scc(C4COc5ccccc5O4)c23)cc1 (stereo not given)	i	3	2%	i	u	u
COC(=O)[C@]12C[C@H](CC(=O)N3CCN(C(=O)c4ccco4)CC3)C(=O)N(Cc3ccc(Cl)cc3Cl)C1=C[C@H](C(C)(C)C)O[C@@H]2C	x	x	x	11µM*	x	x
SMILES	Abeta yeast res	LDHA block	aSyn yeast inh	FUS suppressor	PTHR1 ag	TDP-43 yeast inh
CCCCn1nnnc1C(c1ccccc1)N1CCN(c2c(Cl)cncc2Cl)CC1 (stereo not given)	i	2	-1%	i	i	22µM*
CCCN(CCC)C(=S)NC(=O)c1ccc(-c2ccccc2)cc1	i	-4	-12%	i	-22%	14µM*
CNC(=O)c1c(NC(=O)c2ccc(N3C(=O)CCC3=O)cc2)sc2c1CCC(C)C2 (stereo not given)	i	0	1%	x	-25%	32µM*
CC(=O)Nc1ccc(NC(=O)c2cc(=O)c3ccc(C)c(C)c3o2)cc1	x	-9	x	x	x	x
CCC(=O)N(Cc1ccco1)c1nc(-c2ccc(OC)cc2)cs1	i	-5	5%	i	-13%[57.5 µM]	11%
COc1ccc(NC(=O)c2nc(-c3ccccc3)n(-c3ccc(F)cc3)n2)c(OC)c1	x	0	x	x	x	x
Cc1ccc(NC(=O)/C(C#N)=C\c2ccc(OC(F)F)cc2)c(C)c1	x	2	x	x	x	x
Cc1cccc(Cn2c(COc3ccccc3)nc3ccccc32)c1	i	1	u	i	-29%	18µM*
O=C(NCC(c1ccccc1)N1CCOCC1)c1cc(-c2cccs2)on1 (stereo not given)	x	-32*	x	x	x	x
COc1ccc(-c2cc(-c3ccccc3)nc(-c3ccc4c(c3)NC(=O)CO4)c2)cc1	i	0	x	i	-6%	13µM*
CCc1cccc2c(C(=O)Cn3nnc(-c4ccccc4)n3)c[nH]c12	x	3	x	x	x	x
COC(=O)[C@]12C[C@H](CC(=O)NCCC(C)C)C(=O)N(Cc3cccc4ccccc34)C1=C[C@H](C(C)(C)C)O[C@@H]2C	x	x	x	22µM*	x	x
CC(C)C1NC(=O)N(Cc2cc(F)cc3cccnc23)C1=O (stereo not given)	x	0	x	x	x	x
O=C(O)CSc1cccc[n+]1[O-]	i	-5	2%	i	i	12%
CC1c2cc3c(cc2CCN1C(=O)c1cccc(Cl)c1)OCCCO3 (stereo not given)	i	1	0%	i	-6%	13µM*
CC(=O)c1ccc(NC(=O)c2c(C)nn(-c3ccccc3)c2Cl)cc1	i	-7	8%	i	-14%	11µM*
CCCCc1nc2cc(C(=O)N3CCCC(OCCC)C3)ccc2o1 (stereo not given)	i	-2	9%	i	i	14µM*
COc1ccc(OC)c(C2=CC(=O)C[C@H](c3ccc4c(c3)OCO4)C2)c1	i	-3	2%	u	-15%	25µM*
COc1cc(C2=NOC(C(=O)Nc3cc(C)nn3-c3ccccc3)C2)cc(OC)c1OC (stereo not given)	x	-1	x	x	x	x
Cc1ccccc1OCC(O)Cn1c(N)nc2c1c(=O)n(C)c(=O)n2C (stereo not given)	x	-37*	x	x	x	x

Screens from PubChem.
